Measurements reported in article PMC8159961, “Exploring protein hotspots by optimized fragment pharmacophores” (Nature Communications, 2021).
A number with no mark means an inactive call. How the calls were made is not given here.

Columns and labels:
Assay in all cases: primary screen, binary call; higher = more effect of the substance
Factor Xa = Factor Xa (bovine, UniProt P00743); design: screenings were carried out in duplicate in one independent experiment; conditions: 200 µM
Method: Protease inhibitory assays were performed in transparent microtiter plates in a final volume of 200 µL with the use of chromogenic substrates. The reaction rates in the absence and in the presence of the inhibitor were measured; screenings were carried out in duplicate in one independent experiment and Ki values were determined in triplicate in two independent experiments.

5-HT6 receptor = 5-HT6 receptor (human, UniProt P50406); design: hit call from the mean of at least two separate experiments; conditions: 10 µM
5-HT7b receptor = 5-HT7b receptor (human, UniProt P34969); design: hit call from the mean of at least two separate experiments; conditions: 10 µM
Sequence of 5-HT7b receptor (P34969 whole entry, looked up): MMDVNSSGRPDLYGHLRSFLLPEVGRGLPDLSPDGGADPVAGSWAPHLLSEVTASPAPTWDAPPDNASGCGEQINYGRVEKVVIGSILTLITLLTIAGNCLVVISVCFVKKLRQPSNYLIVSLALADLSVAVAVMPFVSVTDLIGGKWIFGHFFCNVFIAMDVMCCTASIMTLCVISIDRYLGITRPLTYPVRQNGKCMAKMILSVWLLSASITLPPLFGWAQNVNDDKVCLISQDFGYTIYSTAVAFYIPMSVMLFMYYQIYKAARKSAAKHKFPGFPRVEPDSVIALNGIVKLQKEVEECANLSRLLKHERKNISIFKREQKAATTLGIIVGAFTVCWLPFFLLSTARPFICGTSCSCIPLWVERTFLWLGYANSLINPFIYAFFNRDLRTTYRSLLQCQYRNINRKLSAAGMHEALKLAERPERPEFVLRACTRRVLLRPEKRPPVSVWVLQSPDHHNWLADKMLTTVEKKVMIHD

Sequence of Factor Xa (P00743 41-180 limits assumed): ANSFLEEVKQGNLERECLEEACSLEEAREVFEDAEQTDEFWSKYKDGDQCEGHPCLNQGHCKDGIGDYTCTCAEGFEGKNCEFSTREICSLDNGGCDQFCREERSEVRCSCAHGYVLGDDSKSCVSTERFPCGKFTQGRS
Sequence of Factor Xa (P00743 234-492 limits assumed): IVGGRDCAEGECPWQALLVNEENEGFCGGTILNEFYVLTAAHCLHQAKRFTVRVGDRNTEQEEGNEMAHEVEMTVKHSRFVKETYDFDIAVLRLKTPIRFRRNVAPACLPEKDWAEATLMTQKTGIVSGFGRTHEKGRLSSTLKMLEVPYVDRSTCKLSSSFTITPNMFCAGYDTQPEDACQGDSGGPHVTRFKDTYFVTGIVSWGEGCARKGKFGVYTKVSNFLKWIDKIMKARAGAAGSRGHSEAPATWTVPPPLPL
Sequence of 5-HT6 receptor (P50406 whole entry, looked up): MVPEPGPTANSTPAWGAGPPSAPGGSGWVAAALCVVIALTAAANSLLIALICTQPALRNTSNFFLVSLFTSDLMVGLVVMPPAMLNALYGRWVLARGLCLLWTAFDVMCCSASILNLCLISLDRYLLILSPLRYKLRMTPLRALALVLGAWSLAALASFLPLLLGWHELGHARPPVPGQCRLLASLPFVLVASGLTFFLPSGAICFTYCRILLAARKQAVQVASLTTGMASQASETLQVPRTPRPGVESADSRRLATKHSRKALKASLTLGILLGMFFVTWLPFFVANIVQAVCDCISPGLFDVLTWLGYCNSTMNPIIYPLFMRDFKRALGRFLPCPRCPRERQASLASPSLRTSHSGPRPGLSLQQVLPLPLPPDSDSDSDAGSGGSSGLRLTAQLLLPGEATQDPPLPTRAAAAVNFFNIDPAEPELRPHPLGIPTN

| Compound | Factor Xa (Factor Xa) | 5-HT6 (5-HT6 receptor) | 5-HT7 (5-HT7b receptor) |
| --- | --- | --- | --- |
| O=C(O)c1cccc(Nc2ncccn2)c1 | 0 | 1 (active) | 0 |
| O=C1CCN(c2ccncc2)CC1 | 0 | 0 | 0 |
| CCn1cnc2ccccc21 | 0 | 0 | 0 |
| O=c1[nH]c2c(s1)CCC2 | 0 | 0 | 0 |
| Cc1nc(-c2ccccc2)cs1 | 0 | 1 (active) | 0 |
| O=C1CSC(Nc2ccc(F)cc2)=N1 | 0 | 0 | 0 |
| O=C(Nc1ccccc1)C1CC1 | 0 | 0 | 0 |
| O=C1NC(=O)/C(=C\c2cccs2)N1 | 1 (active) | 0 | 0 |
| O=C1CNCCN1c1ccccc1 | 0 | 0 | 0 |
| O=c1ccc2c([nH]1)CCCC2 | 0 | 0 | 0 |
| O=C1NC2(CCCC2)Nc2ccccc21 | 0 | 0 | 0 |
| COc1ccccc1N1CCNCC1 | 0 | 1 (active) | 1 (active) |
| O=C1CC(CSc2ccc(Cl)cc2)=NN1 | 0 | 0 | 0 |
| O=C(O)CC1CCC(=O)N1 (stereo not drawn) | 0 | 0 | 0 |
| CCc1nccn1CC(=O)O | 0 | 0 | 0 |
| Cn1c(CO)nc2ccccc21 | 0 | 0 | 0 |
| O=C1CCN(c2ccccn2)CC1 | 0 | 0 | 0 |
| CN(C)c1cc(CN)ccn1 | 0 | 0 | 0 |
| Oc1ccc(C2CCNCC2)cc1 | 0 | 0 | 0 |
| Nc1nnc(-c2cccs2)[nH]1 | 0 | 1 (active) | 0 |
| CC(=O)c1ccc2c(c1)CNCC2 | 0 | 0 | 0 |
| CC1CCc2sc(C(=O)O)cc2C1 (stereo not drawn) | 0 | 0 | 0 |
| CCc1ccc(NC2=NCCCS2)cc1 | 0 | 0 | 0 |

| Compound | Factor Xa (Factor Xa) | 5-HT6 (5-HT6 receptor) | 5-HT7 (5-HT7b receptor) |
| --- | --- | --- | --- |
| Cc1ccc(-c2ccc(O)cc2)cc1 | 0 | 0 | 0 |
| O=C(O)C1CCN(c2ncccn2)CC1 | 0 | 0 | 0 |
| COC(=O)c1c(C)nc(C2CC2)[nH]c1=O | 0 | 0 | 0 |
| Cc1ccc(CCNc2ccccc2)cn1 | 0 | 0 | 0 |
| Oc1ccc(-n2cncn2)cc1 | 0 | 0 | 0 |
| O=C(c1ccncc1)N1CCNCC1 | 0 | 0 | 0 |
| O=C(c1ccccc1)N1CCC(CO)CC1 | 0 | 0 | 0 |
| N[C@H]1c2ccccc2C[C@H]1CO | 0 | 0 | 0 |
| Oc1cnc(-c2ccccc2)nc1 | 0 | 0 | 0 |
| Nc1ccc(SC(F)F)cc1 | 0 | 0 | 0 |
| O=C(CN1CCCC1)c1ccccc1Cl | 0 | 0 | 0 |
| Cc1cc(-c2ccccc2)n[nH]1 | 0 | 0 | 0 |
| NCC1(c2ccccc2)CCOCC1 | 0 | 0 | 0 |
| CS(=O)(=O)c1ccc(OC(F)(F)F)cc1 | 0 | 0 | 0 |
| COc1ccc(C2=CCNCC2)cc1 | 0 | 0 | 0 |
| N#CCCN1CCc2ccccc21 | 0 | 0 | 0 |
| Oc1nnc(-c2ccccc2)o1 | 0 | 0 | 0 |
| Cn1c(N)nc2ccccc21 | 1 (active) | 0 | 0 |
| O=C1CCCc2occc21 | 0 | 0 | 0 |
| Cc1cc(N)no1 | 0 | 0 | 0 |
| Fc1ccc2c(C3CCNCC3)c[nH]c2c1 | 0 | 1 (active) | 1 (active) |
| Clc1ccc2nnnn2n1 | 0 | 0 | 0 |
